# Shown are actives, neighbours in structure and some others; about 19% of the full set was active somewhere.
# IL1B secr inh: inflammasome signaling inhibition, IL-1 beta readout. activity change, % at 57.5 µM. AID 743279. THP-1 LPS/ATP IL-1B secretion, AlphaLISA, 16 h; stronger effect = lower value. hit rate 4.7% among 360,000; in the data active = activity change below about -50%; inconclusive = mostly about -30% to -49%
#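 Secreted IL-1B measured by AlphaLISA bead assay after 16 h compound exposure of THP-1 cells; compounds (final up to 57.5 uM) added 1 h before LPS (250 ng/mL) and ATP (1.25 mM) stimulation; lower signal means less secretion.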
# ELG1 repair inh: blocks ELG1-dependent DNA repair in HEK293T cells; Potency, µM (doses to about 46.1 µM), for the others: at the highest dose activity change, negative = inhibition, usual class: inhibitors; HEK293T ELG1-luciferase reporter, luminescence, 16 h; DNA damage induced by 5-fluorouridine; AID 504467; hit rate 2.3% among 330,000; note: potency is the fitted concentration of half-maximal effect; nearly all actives have a fitted effect of over 55% in size
#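 Quantitative HTS, concentration-response format. 2,000 cells/well co-treated with 5-fluorouridine and compound, 16 hr in 5% CO2 at 37 °C; ONE-Glo luminescence read after 30 min.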
# TDP1 cell CPT: DT40-hTDP1 cell growth loss with CPT. chicken DT40 Tdp1-/-;hTDP1 cells + 20 nM CPT, ATP luminescence, 48 h. hit rate 12% among 420,000. Potency, µM (series often up to 46.2 µM), for the others: top-dose activity change, negative = growth inhibition, actives largely listed as inhibitors; note: potency is the fitted concentration of half-maximal effect; nearly all actives have a fitted effect of over 55% in size
#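 Chicken DT40 Tdp1-/- cells complemented with human TDP1, 400 cells/well, exposed to compounds plus 20 nM camptothecin for at least 48 h at 37 C; viability read as ATP content by CellTiter-Glo luminescence.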
# DT40 TDP1 no CPT: qHTS for Inhibitors of human tyrosyl-DNA phosphodiesterase 1 (TDP1): qHTS in cells in absence of CPT. DT40 Tdp1-/- hTDP1 cells, no CPT, ATP luminescence, 48 h. Potency, µM (doses to about 46.2 µM), for the others: at the top dose activity change, negative = growth inhibition, most hits filed as inhibitors. hit rate 15% among 420,000. AID 686978, 2013; note: potency is the fitted concentration of half-maximal effect; nearly all actives have a fitted effect of over 55% in size
#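 Cells were dispensed at 400 per well, compounds added by pin tool, plates incubated ≥48 hr at 37 °C, then CellTiter-Glo added for 30 min at room temperature before luminescence reading. Line: DT40 Tdp1-/- complemented with hTDP1; camptothecin omitted.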
# HT1080NT lethal: kills 2HG-producing HT-1080-NT fibrosarcoma cells; HT-1080-NT fibrosarcoma viability, CellTiter-Glo ATP luminescence, 48 h; Potency, µM (highest dose often 46.1 µM), inactives show at the top dose activity, negative = less viability, actives largely listed as cytotoxic; hit rate 1.6% among 360,000; AID 686970;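 note: NT is the 2HG producing partner of a matched IDH1 knockdown line; potency is the fitted concentration of half-maximal effect; 0% = DMSO-treated cells and -100% = media-only wells without cells; nearly all actives have a fitted effect of over 55% in size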
#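 Viability by CellTiter-Glo luminescence after 48 h compound exposure at 37C of HT-1080-NT cells (750/well, RPMI, 5% FBS). % activity scaled between DMSO wells and medium-only wells, then curve-fitted and categorized by curve class.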
# HT1080 IDH1KD tx: toxicity to HT-1080 IDH1 knockdown cells (counter line); HT-1080 IDH1 knockdown viability, ATP luminescence, 48 h; Potency, µM (top dose mostly 46.1 µM), for the others: at the highest dose activity, negative = toxicity, most hits filed as cytotoxic; hit rate 2% among 360,000;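 note: potency is the fitted concentration of half-maximal effect; 0% = DMSO wells and -100% = cell-free medium wells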
#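 Assay cells: HT-1080 with IDH1 knockdown, 750 per well, RPMI/5% FBS. Exposure: 48 h at 37 °C following 2 h pre-incubation. Read: CellTiter-Glo luminescence; fitted concentration-response, curve class assigned.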
# An asterisk follows results filed as active; ? = inconclusive; . = not tested or not shown; [ ] = dose if it differs, or a comment. Unless noted, calls come from the whole dose curve; as a rule, active = well fitted curve in the direction sought with a large enough effect; inconclusive = small, poorly fitted or top-dose-only effect, or another doubt; inactive = no such curve, though single readings can be large; an effect the other way counts as inactive or inconclusive. Unless noted, % is set by controls: 0 for no effect and ±100 for the full control effect.
SMILES,IL1B secr inh,ELG1 repair inh,TDP1 cell CPT,DT40 TDP1 no CPT,HT1080NT lethal,HT1080 IDH1KD tx
O=C(c1cc(Br)ccc1O)N1CCN(S(=O)(=O)Cc2ccccc2)CC1,0.0,?,?,11.6µM*,-25.7%,-3.3%
Clc1ccccc1Nc1nc(-c2cccnc2)cs1,-86.7*,?,-1.0%,?,-24.0%,-20.5%
O=[N+]([O-])c1cccc(N/N=C/c2cc([N+](=O)[O-])ccc2O)c1,-9.4,?,2.4%,?,23.1µM*,14.6µM*
CC(C)Nc1ncnc2c1ncn2[C@H]1CN(Cc2ccc(-c3ccccc3)cc2)C[C@@H](CO)O1,-10.8,.,4.61µM*,5.17µM*,?,?
O=C(Nc1ccc(S(=O)(=O)N2CCOCC2)cc1)C1CCN(S(=O)(=O)c2ccccc2)CC1,2.5,?,?,16.4µM*,-13.2%,-14.7%
CCCCC1C(=O)N(c2ccccc2)N(c2ccc(O)cc2)C1=O (stereo unspecified),-109.0*,?,1.03µM*,0.581µM*,?,9.4%
CC1Cc2ccccc2C[N+]1(C)CC(=O)c1cccc([N+](=O)[O-])c1 (stereo unspecified),.,.,-26.5%,?,.,.
COc1ccc(OC)c(NC(=O)C2(C)CCN2C(=O)C2(c3ccc(Cl)cc3)CCC2)c1 (stereo unspecified),29.9,.,?,?,-14.2%,?
O=C(O)c1ccc(/C=N/NC(=O)c2cc(-c3cccs3)nc3ccccc23)cc1,18.0,13.3%,?,11.6µM*,-2.2%,-4.0%
Cc1cc(/C=C/c2c(C)cnc3ccccc23)ccc1N(C)C,.,.,8.91µM*,8.91µM*,.,.
CCc1ccccc1NS(=O)(=O)c1ccc(OC)c2ncccc12,28.0,-12.5%,18.4µM*,10.3µM*,-5.0%,0.0%
Cc1c(C(=O)NC2CCN(Cc3ccccc3)C2)oc2c(Cl)cccc12 (stereo unspecified),-88.1*,2.4%,?,-22.1%,?,?
CCn1cc(/C=C/C(=O)Nc2c(C)nn(Cc3ccccc3)c2C)cn1,7.8,?,?,9.2µM*,11.0%,6.7%
Cc1cc(C(=O)NC2CCCc3c2cnn3-c2cc(F)cc(F)c2)nn1C (stereo unspecified),10.4,-9.2%,?,?,-15.6%,-1.0%
CCCOc1ccc(C2CC(=O)Nc3c2c(C)nn3-c2nncc(-c3cccc(OC)c3)n2)cc1OC (stereo unspecified),.,.,2.6%,-6.7%,.,.
CC1=C([N+](=O)[O-])C(c2cccc(Br)c2)C2=C(N1)c1ccccc1C2=O (stereo unspecified),-63.0*,-2.4%,1.03µM*,1.84µM*,1.3µM*,1.3µM*
O=C(C1=C[C@H](c2csc3ccccc23)C[C@H](OCc2ccc(CO)cc2)O1)N1CCOCC1,-6.7,?,?,?,1.7%,7.6%
CC1(C)CC(NC(=O)C2CCN(S(=O)(=O)c3ccc(Cl)c(C(F)(F)F)c3)CC2)CC(C)(C)N1,?,.,?,?,-6.2%,-13.9%
CCCN(C(=O)c1cn(-c2ccccc2)nc1-c1ccc(OC)cc1)C1CCS(=O)(=O)C1 (stereo unspecified),-22.3,-16.2%,-1.6%,-2.8%,-3.9%,-4.0%
CCOCC(O)COc1ccc(NC(=O)CC[S+](C)C)cc1 (stereo unspecified),.,.,-2.2%,-1.7%,.,.
CCN1C(=O)[C@@H]2[C@@H](c3ccc(-c4ccc(F)cc4)cc3)N3CCC[C@@]3(C(=O)OC)[C@@H]2C1=O,-5.1,-21.9%,?,?,-1.5%,-0.5%
CC(C)[C@H](CO)Nc1nc(Nc2ccc(Cl)c(C(=O)O)c2)c2ncn(C(C)C)c2n1,7.6,5.8%,0.6%,-4.4%,-1.8%,0.3%
COc1ccc([C@@H]2[C@@H](C)N(c3ccccc3)c3ccccc3C(=O)N2Cc2ccccc2)cc1,-9.2,.,?,16.4µM*,?,?
Cc1ccccc1CC(=O)Nc1ccc(S(=O)(=O)N2CCOCC2)cc1,-17.6,-10.9%,0.3%,10.5%,0.7%,3.0%
Cc1nn(CCC(=O)N2CCN(S(=O)(=O)c3ccccc3)CC2)c(C)c1C,13.5,-3.1%,0.8%,-4.0%,1.8%,3.7%
SMILES,IL1B secr inh,ELG1 repair inh,TDP1 cell CPT,DT40 TDP1 no CPT,HT1080NT lethal,HT1080 IDH1KD tx
COC(=O)c1ccc(OCC(=O)NC2CCCCCCC2)cc1,1.1,-5.4%,?,16.4µM*,1.4%,-0.5%
N#Cc1ccc(-c2nc3ccc(Br)cn3c2Cc2ccccc2)cc1,-7.0,.,11.6µM*,9.2µM*,-10.0%,-11.3%
CCCc1c(C)nc(N2CCN(c3ccc(F)cc3)CC2)[nH]c1=O,7.7,-1.4%,?,?,3.3%,3.5%
O=C1C2C(C(=O)N1CCN1CCN(Cc3ccc([N+](=O)[O-])cc3)CC1)[C@H]1C=C[C@@H]2C1 (stereo partly specified),-5.6,16.4µM*,4.4%,?,-2.3%,-4.9%
O=C(NCCN1CCN(c2ccccc2)CC1)Nc1ccccc1Br,-18.9,5.8%,?,?,-0.1%,0.0%
CC(C)C(=O)OCc1cc(=O)n2nc(C3CC3)sc2n1,.,.,-17.1%,6.0%,.,.
CC1(C(=O)Nc2cccc3cccnc23)CCN1Cc1ccccc1OC(F)F (stereo unspecified),-9.3,.,?,14.6µM*,?,?
Cn1c(=O)[nH]c(Nc2ccccc2)c([N+](=O)[O-])c1=O,-7.6,-3.0%,21.4%,-11.3%,4.1%,5.9%
CC(c1ccccc1)c1nnc(NC(=O)c2ccc3c(c2)OCO3)s1 (stereo unspecified),-9.9,?,?,18.4µM*,-0.5%,?
O=C(CN1CCOCC1)N1CCN(c2ccc3ccccc3n2)CC1,.,6.5%,.,.,.,.
COc1ccc(CN(C)C(=O)c2cccc(Oc3ccccc3)c2)c(OC)c1OC,?,?,?,?,-22.7%,-12.0%

# High-throughput results as filed in PubChem BioAssay.
